Test results published in PubChem BioAssay.
Calls of active or inactive are those of the source.

Assays:
[1] = compound effects on differentiated 3T3-L1 adipocyte viability – cell-based, 3T3-L1 adipocytes, calcein-AM fluorescence, 48 h, basal, profiling panel (AID 1163); conditions: 3T3-L1 adipocytes viability, higher = more signal
[2] = compound effects on hepatocellular carcinoma cell viability – HepG2, calcein-AM fluorescence, 48 h, basal, profiling panel (AID 1164); conditions: higher = more signal
[3] = compound effects on multiple myeloma cell viability – MM1S, calcein-AM fluorescence, 48 h, basal, profiling panel (AID 1165); conditions: higher = more signal
[4] = calcein-AM signal in unstimulated myeloma cells – cell-based, calcein-AM fluorescence, 48 h, PK04 Diversity Set, profiling panel (AID 1166); conditions: RPMI8226 myeloma viability, higher = more signal;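 also: cells grown under basal conditions without added stimulus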
[5] = JC-1 mitochondrial signal, unstimulated HepG2 cells – cell-based, JC-1 fluorescence, 24 h, 100 nL compound, profiling panel (AID 1167); conditions: HepG2 mitochondrial potential, higher = more signal
[6] = JC-1 mitochondrial signal, unstimulated adipocytes – cell-based, JC-1 fluorescence, 3T3-L1 adipocytes, 24 h, 100 nL compound, profiling panel (AID 1168); conditions: JC-1 mitochondrial fluorescence, higher = more signal, called active from +8 up or from −8 down
[7] = JC-1 mitochondrial signal, unstimulated myeloma cells – cell-based, JC-1 fluorescence, RPMI8226, 24 h, 100 nL compound, profiling panel (AID 1169); conditions: JC-1 mitochondrial potential fluorescence, higher = more signal
[8] = JC-1 mitochondrial signal, unstimulated MM1S myeloma – cell-based, JC-1 fluorescence, 24 h, 100 nL compound, profiling panel (AID 1170); conditions: MM1S mitochondrial potential, higher = more signal
[9] = resazurin metabolic signal in A549 cells – cell-based, resazurin fluorescence, 24 h, PK04 Diversity Set, profiling panel (AID 1171); conditions: A549 viability, higher = more signal, called active from +8 up or from −8 down
[10] = resazurin metabolic signal in HepG2 cells – cell-based, resazurin fluorescence, 24 h, PK04 Diversity Set, profiling panel (AID 1172); conditions: HepG2 viability, higher = more signal
[11] = budding yeast growth changes without added modifier – OD600, strain BY4716, 24 h, basal condition, primary screen (AID 1173); conditions: S. cerevisiae BY4716 growth, OD600, 24 h; higher = more signal, called active from +8 up or from −8 down
[12] = viability profiling in MM1S myeloma cells – cell-based, resazurin fluorescence, basal, 24 h, PK04 Diversity Set, profiling panel (AID 1174); conditions: higher = more signal, called active from +8 up or from −8 down
[13] = biological target: Dihydroorotate dehydrogenase (quinone), mitochondrial (Plasmodium falciparum (isolate 3D7)) (UniProt Q08210); experiment: inhibition of P. falciparum DHODH – biochemical, C-terminal His tag, absorbance 600 nm, primary screen (AID 1175); conditions: PfDHODH enzyme, DCIP absorbance 600 nm; higher = more signal, called active from +8 up or from −8 down;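 also: recombinant parasite enzyme with a five histidine tag at its C terminus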
Dihydroorotate dehydrogenase (quinone), mitochondrial (Plasmodium falciparum (isolate 3D7)), sequence (Q08210 whole entry, looked up): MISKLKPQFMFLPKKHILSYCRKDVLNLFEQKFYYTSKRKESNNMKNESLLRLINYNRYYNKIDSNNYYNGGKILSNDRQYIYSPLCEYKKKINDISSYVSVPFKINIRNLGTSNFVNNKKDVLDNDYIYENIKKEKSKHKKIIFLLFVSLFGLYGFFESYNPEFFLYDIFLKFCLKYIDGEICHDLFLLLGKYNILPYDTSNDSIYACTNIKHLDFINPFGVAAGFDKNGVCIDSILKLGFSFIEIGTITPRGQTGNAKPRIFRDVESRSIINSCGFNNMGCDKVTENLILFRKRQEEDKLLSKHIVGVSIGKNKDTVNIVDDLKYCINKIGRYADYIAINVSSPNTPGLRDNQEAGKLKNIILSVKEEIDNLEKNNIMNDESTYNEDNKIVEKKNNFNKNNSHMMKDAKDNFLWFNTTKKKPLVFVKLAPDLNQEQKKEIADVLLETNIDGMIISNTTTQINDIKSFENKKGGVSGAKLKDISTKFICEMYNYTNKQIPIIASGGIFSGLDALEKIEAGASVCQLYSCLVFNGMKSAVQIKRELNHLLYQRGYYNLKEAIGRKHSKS

[14] = growth modulation of vineyard yeast isolate – strain RM11-1a, OD600, basal, 24 h, primary screen (AID 1177);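 also: cultures grown under basal conditions with no added stressor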; conditions: S. cerevisiae RM11-1a growth, OD600, 24 h; higher = more signal, called active from +8 up or from −8 down
[15] = growth of efflux-deficient E. coli DRC39 – strain DRC39, OD650, 24 h, E. coli filamentation inducers, primary screen (AID 1178);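 also: growth measured as culture turbidity by optical density at 650 nm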; conditions: E. coli DRC39 acrAB, higher = more signal, called active from +8 up or from −8 down
[16] = growth of efflux-deficient E. coli DRC39 – strain DRC39, OD650, 48 h, E. coli filamentation inducers, primary screen (AID 1179);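 also: screen aims at cell division blockers that make cells filament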; conditions: E. coli DRC39 delta-acrAB growth, higher = more signal, called active from +8 up or from −8 down
[17] = viability profiling in RPMI8226 myeloma cells – cell-based, resazurin fluorescence, basal, 24 h, PK04 Diversity Set, profiling panel (AID 1180); conditions: higher = more signal;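 also: RPMI8826 multiple myeloma cell line at 5000 cells per well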
[18] = biological target: E3 ubiquitin-protein ligase XIAP (Homo sapiens) (UniProt P98170); experiment: small molecules binding XIAP protein – biophysical, small-molecule microarray, fluorescence 635 nm, primary screen (AID 1181); conditions: higher = more signal;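 also: score merges 667 nm emission and signal to noise over triplicate slides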
E3 ubiquitin-protein ligase XIAP (Homo sapiens), sequence (P98170 whole entry, looked up, the tested form may be a part): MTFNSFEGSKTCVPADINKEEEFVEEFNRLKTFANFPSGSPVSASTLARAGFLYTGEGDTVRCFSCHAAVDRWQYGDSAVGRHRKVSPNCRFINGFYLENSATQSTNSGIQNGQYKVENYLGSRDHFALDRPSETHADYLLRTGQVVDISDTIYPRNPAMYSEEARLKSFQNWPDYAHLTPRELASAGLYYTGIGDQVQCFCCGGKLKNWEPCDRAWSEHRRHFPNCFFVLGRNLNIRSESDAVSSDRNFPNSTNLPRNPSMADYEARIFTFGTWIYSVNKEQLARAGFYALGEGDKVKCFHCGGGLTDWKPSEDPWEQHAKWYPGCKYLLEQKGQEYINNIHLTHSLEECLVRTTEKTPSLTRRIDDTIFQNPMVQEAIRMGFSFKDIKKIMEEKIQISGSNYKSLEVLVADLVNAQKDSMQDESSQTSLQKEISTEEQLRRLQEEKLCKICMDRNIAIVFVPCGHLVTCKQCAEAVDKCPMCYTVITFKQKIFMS

[19] = test system: XIP peptide (Xip251-270) binding; experiment: XIP fragment 251-270 binding compounds – biochemical, small-molecule microarray, fluorescence 635/667 nm, 0.1 µg/mL protein, primary screen (AID 1182); conditions: fluorescent protein binding, 635 nm, higher = more signal, called active from +8 up or from −8 down
XIP peptide (Xip251-270) = experiment: compounds binding XIP fragment 251-270 – biochemical, small-molecule microarray, fluorescence 635/667 nm, 0.5 µg/mL protein, primary screen (AID 1183); conditions: fluorescence 635 nm, higher = more signal

| SMILES | z-score [1] | z-score [2] | z-score [3] | z-score [4] | z-score [5] | z-score [6] | z-score [7] | z-score [8] | z-score [9] | z-score [10] | z-score [11] | z-score [12] | composite z-score [13] | z-score [14] | z-score [15] | z-score [16] | z-score [17] | composite z-score [18] | composite z-score [19] | composite z-score (XIP peptide (Xip251-270)) |
| --- | --- | --- | --- | --- | --- | --- | --- | --- | --- | --- | --- | --- | --- | --- | --- | --- | --- | --- | --- | --- |
| C=C(CCCC)/C(=C/C[C@@H](OC(=O)c1ccncc1)c1ccc(OCCO)cc1)c1cnc2ccccc2c1 | 1.56 | -0.375 | -1.52 | -0.393 | 2.07 | -0.0617 (inactive) | -0.344 | 0.279 | 0.395 (inactive) | 0.0347 | -2.64 (inactive) | 0.803 (inactive) | -2.2 (inactive) | 0.365 (inactive) | 1 (inactive) | 0.734 (inactive) | 1.59 | -0.035 | 0.384 (inactive) | 0.697 |
| CCN(CC)c1ccc(N2CC=CC34O[C@@H]5C=CCOC(=O)[C@@H]5[C@H]3C(=O)N(C(C)CO)[C@@H]4C2=O)cc1 (stereo not given in full) | 0.754 | 0.0598 | 1.15 | -0.262 | 0.469 | 0.382 (inactive) | -0.809 | 0.907 | 0.924 (inactive) | 0.878 | -0.746 (inactive) | 1.3 (inactive) | -0.393 (inactive) | -0.0464 (inactive) | 1.7 (inactive) | 1.31 (inactive) | 0.587 | -0.0277 | 0.149 (inactive) | -1.73 |
| COCCOC(=O)N1C(=O)[C@@]2(c3cc(C#CCCO)ccc31)[C@H](c1ccccc1OCCO)N1[C@H](c3ccccc3)[C@H](c3ccccc3)OC(=O)[C@H]1[C@@H]2C(=O)NC[C@H](O)c1ccccc1 | 0.915 | -0.527 | -0.377 | -1.11 | 0.278 | 1.96 (inactive) | -0.73 | -1.3 | 1.56 (inactive) | 1.43 | -0.769 (inactive) | 0.716 (inactive) | -0.375 (inactive) | -0.404 (inactive) | 2.24 (inactive) | 2.23 (inactive) | 0.433 | -0.0446 | 0.533 (inactive) | 0.705 |
| CC(C)[C@@H](C(=O)O)n1cc(-c2ccccn2)nn1 | 1.05 | 0.106 | -0.0169 | 0.516 | 0.422 | 0.592 (inactive) | -0.276 | 0.414 | 0.756 (inactive) | 0.735 | -1.37 (inactive) | 1.11 (inactive) | -0.206 (inactive) | -0.52 (inactive) | 1.87 (inactive) | 1.17 (inactive) | 0.386 | -0.0597 | 0.353 (inactive) | -0.548 |
| COC(=O)C1=CC(c2ccc(CO)cc2)=CC(C2CC2)N(C)C=C1C(=O)OC (stereo not given) | 1.31 | 0.295 | 1.07 | -0.503 | 1.47 | 0.935 (inactive) | 0.515 | 1.12 | 0.419 (inactive) | 0.578 | -2.82 (inactive) | 0.833 (inactive) | -0.782 (inactive) | -3.29 (inactive) | 0.983 (inactive) | 1.28 (inactive) | 0.842 | -0.0388 | 1.8 (inactive) | -0.407 |
| O=C1c2ccccc2[C@](Cc2ccccc2I)(C(=O)O)[C@H](c2ccc(CO)cc2)N1Cc1ccccc1Cl | 1 | -0.504 | -0.089 | -1.18 | -0.172 | 0.571 (inactive) | -0.565 | 0.295 | 0.177 (inactive) | 0.722 | -2.78 (inactive) | 1.34 (inactive) | -0.812 (inactive) | -1.29 (inactive) | -0.0031 (inactive) | -0.11 (inactive) | 0.601 | -0.148 | 0.8 (inactive) | 0.507 |
| CO[C@H]1O[C@H](CO)[C@@H](OC(=O)CCc2ccccc2)[C@@H]2OC(=O)[C@H](Cc3ccccc3)C/C=C/C[C@@H](Cc3ccccc3)C(=O)O[C@@H]12 | 0.234 | 0.62 | -0.0096 | 0.212 | 0.443 | 0.886 (inactive) | 0.12 | 0.119 | 1.43 (inactive) | 1.02 | -2.53 (inactive) | 0.832 (inactive) | -15.6 (active) | -0.103 (inactive) | 1.19 (inactive) | 0.754 (inactive) | 0.884 | -0.039 | 1.2 (inactive) | -0.0342 |
| COc1ccc([Si](C)(C)[C@H]2[C@H](CC(=O)N3Cc4ccccc4C[C@H]3CO)O[C@@]3(C(=O)N(Cc4cccc(N5C(=O)COc6ccccc65)c4)c4ccccc43)[C@@H]2C)cc1 | 1.8 | -0.0432 | -0.227 | -1.19 | 2.09 | 0.335 (inactive) | -1.15 | 0.424 | -0.987 (inactive) | -0.593 | -0.855 (inactive) | -1.11 (inactive) | -0.0999 (inactive) | 2.03 (inactive) | 1.48 (inactive) | -0.185 (inactive) | -0.668 | -0.163 | 1.83 (inactive) | 0.618 |
